Measured values: PubChem BioAssay AID1159580 (chemical genetic matrix, 2015)
Screen size: about 5,500 compounds; about 2,000 (36%) were called active. Roughly 18% stayed inconclusive and do not appear here. Cut-off read from the data, not from the text of the source: active = normalized growth mostly below about 0.91 (no sharp cut-off); inconclusive = no clear call, values can overlap the other calls; inactive = mostly above about 0.92. Some of the results follow.

Test: chemical genetic growth profiling, strain panel (AID 1159580);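 note: tested at 20 µM; growth read once vehicle control cultures reached saturation at 30 °C; 1 = growth at the plate median or of vehicle wells; lower values mean less growth of the strain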
Details: growth OD

Measured: normalized growth

Nc1nc(=S)c2[nH]cnc2[nH]1
inactive: S. cerevisiae deletion strains, locus YJR075W, strain HOC1, active compounds read low 1.03 | S. cerevisiae deletion strains, locus YKL009W, strain mrt4, active compounds read low 1 | S. cerevisiae deletion strains, locus YKL068W, active compounds read low 1 | S. cerevisiae deletion strains, locus YKL085W, strain MDH1 (second series), active compounds read low 1.02 | S. cerevisiae deletion strains, locus YKL085W, strain MDH1, active compounds read low 1.02 | S. cerevisiae deletion strains, locus YKL160W, strain elf1, active compounds read low 0.943 | S. cerevisiae deletion strains, locus YKL190W, strain CNB1, active compounds read low 1 | S. cerevisiae deletion strains, locus YKR001C, strain vps1, active compounds read low 1.01 | S. cerevisiae deletion strains, locus YKR026C, strain gcn3, active compounds read low 0.976 | S. cerevisiae deletion strains, locus YKR091W, strain srl3, active compounds read low 0.975 | S. cerevisiae deletion strains, locus YLL001W, strain dnm1, active compounds read low 1 | S. cerevisiae deletion strains, locus YLL026W, active compounds read low 0.983 | S. cerevisiae deletion strains, locus YLL041C, strain sdh2, active compounds read low 0.984 | S. cerevisiae deletion strains, locus YLR027C, strain aat2, active compounds read low 0.992 | S. cerevisiae deletion strains, locus YLR039C, strain RIC1, active compounds read low 1.08 | S. cerevisiae deletion strains, locus YLR058C, strain SHM2, active compounds read low 1.01 | S. cerevisiae deletion strains, locus YLR102C, strain apc9, active compounds read low 0.999 | S. cerevisiae deletion strains, locus YLR113W, strain HOG1, active compounds read low 0.984 | S. cerevisiae deletion strains, locus YLR221C, strain rsa3, active compounds read low 1.03 | S. cerevisiae deletion strains, locus YLR258W, strain gsy2, active compounds read low 0.961 | S. cerevisiae deletion strains, locus YLR262C, strain YPT6 (second series), active compounds read low 1 | S. cerevisiae deletion strains, locus YLR262C, strain YPT6, active compounds read low 1.07 | S. cerevisiae deletion strains, locus YLR268W, strain sec22, active compounds read low 1.01 | S. cerevisiae deletion strains, locus YLR320W, strain mms22, active compounds read low 0.992 | S. cerevisiae deletion strains, locus YLR330W, strain CHS5, active compounds read low 1.01 | S. cerevisiae deletion strains, locus YLR342W, strain FKS1 (second series), active compounds read low 1 | S. cerevisiae deletion strains, locus YLR342W, strain FKS1, active compounds read low 0.957 | S. cerevisiae deletion strains, locus YLR357W, strain rsc2, active compounds read low 0.937 | S. cerevisiae deletion strains, locus YLR370C, strain arc18, active compounds read low 0.974 | S. cerevisiae deletion strains, locus YLR371W, strain rom2, active compounds read low 1 | S. cerevisiae deletion strains, locus YLR384C, strain iki3, active compounds read low 0.97 | S. cerevisiae deletion strains, locus YLR418C, strain cdc73, active compounds read low 1 | S. cerevisiae deletion strains, locus YML016C, strain PPZ1, active compounds read low 1.01 | S. cerevisiae deletion strains, locus YML032C, strain rad52, active compounds read low 0.996 | S. cerevisiae deletion strains, locus YML120C, strain ndi1, active compounds read low 0.983 | S. cerevisiae deletion strains, locus YML124C, strain tub3, active compounds read low 0.998 | S. cerevisiae deletion strains, locus YMR058W, strain fet3, active compounds read low 1 | S. cerevisiae deletion strains, locus YMR078C, strain ctf18, active compounds read low 0.997 | S. cerevisiae deletion strains, locus YMR125W, strain sto1, active compounds read low 0.952 | S. cerevisiae deletion strains, locus YMR129W, active compounds read low 0.971 | S. cerevisiae deletion strains, locus YMR205C, strain PFK2, active compounds read low 0.995 | S. cerevisiae deletion strains, locus YMR223W, strain ubp8, active compounds read low 0.985 | S. cerevisiae deletion strains, locus YMR231W, strain pep5, active compounds read low 0.987 | S. cerevisiae deletion strains, locus YMR263W, strain SAP30, active compounds read low 1 | S. cerevisiae deletion strains, locus YMR307W, strain GAS1, active compounds read low 1.02 | S. cerevisiae deletion strains, locus YNL067W, strain RPL9B, active compounds read low 1.02 | S. cerevisiae deletion strains, locus YNL071W, strain lat1, active compounds read low 0.981 | S. cerevisiae deletion strains, locus YNL128W, strain TEP1, active compounds read low 1.03 | S. cerevisiae deletion strains, locus YNL153C, strain GIM3, active compounds read low 0.992 | S. cerevisiae deletion strains, locus YNL183C, strain NPR1, active compounds read low 0.956 | S. cerevisiae deletion strains, locus YNL209W, strain ssb2, active compounds read low 0.98 | S. cerevisiae deletion strains, locus YNL233W, strain BNI4, active compounds read low 1.01 | S. cerevisiae deletion strains, locus YNL248C, strain rpa49, active compounds read low 0.92 | S. cerevisiae deletion strains, locus YNL250W, strain rad50, active compounds read low 0.992 | S. cerevisiae deletion strains, locus YNL271C, strain bni1, active compounds read low 1 | S. cerevisiae deletion strains, locus YNL298W, strain CLA4, active compounds read low 1.01 | S. cerevisiae deletion strains, locus YNL307C, strain MCK1, active compounds read low 1 | S. cerevisiae deletion strains, locus YNL322C, strain KRE1 (second series), active compounds read low 0.963 | S. cerevisiae deletion strains, locus YNL322C, strain KRE1, active compounds read low 1.02 | S. cerevisiae deletion strains, locus YNR049C, strain mso1, active compounds read low 0.979 | S. cerevisiae deletion strains, locus YNR052C, strain pop2, active compounds read low 0.999 | S. cerevisiae deletion strains, locus YOL006C, strain TOP1, active compounds read low 1.06 | S. cerevisiae deletion strains, locus YOL012C, strain htz1 1.07 | S. cerevisiae deletion strains, locus YOL147C, strain pex11, active compounds read low 0.995 | S. cerevisiae deletion strains, locus YOR001W, strain rrp6, active compounds read low 1.01 | S. cerevisiae deletion strains, locus YOR061W, strain CKA2, active compounds read low 1.01 | S. cerevisiae deletion strains, locus YOR069W, strain VPS5, active compounds read low 1.01 | S. cerevisiae deletion strains, locus YOR070C, strain gyp1, active compounds read low 0.973 | S. cerevisiae deletion strains, locus YOR080W, strain dia2, active compounds read low 0.996 | S. cerevisiae deletion strains, locus YOR083W, strain WHI5, active compounds read low 0.914 | S. cerevisiae deletion strains, locus YOR106W, strain vam3, active compounds read low 0.96 | S. cerevisiae deletion strains, locus YOR136W, strain idh2, active compounds read low 0.999 | S. cerevisiae deletion strains, locus YOR144C, strain elg1, active compounds read low 0.999 | S. cerevisiae deletion strains, locus YOR184W, strain ser1, active compounds read low 1.01 | S. cerevisiae deletion strains, locus YOR231W, strain MKK1, active compounds read low 1.02 | S. cerevisiae deletion strains, locus YOR265W, strain rbl2, active compounds read low 0.991 | S. cerevisiae deletion strains, locus YOR270C, strain vph1, active compounds read low 1.03 | S. cerevisiae deletion strains, locus YOR290C, strain snf2, active compounds read low 0.942 | S. cerevisiae deletion strains, locus YOR316C, strain cot1, active compounds read low 0.997 | S. cerevisiae deletion strains, locus YPL051W, strain arl3, active compounds read low 0.964 | S. cerevisiae deletion strains, locus YPL055C, strain LGE1, active compounds read low 1.02 | S. cerevisiae deletion strains, locus YPL078C, strain atp4, active compounds read low 0.95 | S. cerevisiae deletion strains, locus YPL106C, strain sse1, active compounds read low 0.977 | S. cerevisiae deletion strains, locus YPL240C, strain hsp82, active compounds read low 1.02 | S. cerevisiae deletion strains, locus YPL241C, strain CIN2, active compounds read low 1.01 | S. cerevisiae deletion strains, locus YPL256C, strain CLN2, active compounds read low 0.964 | S. cerevisiae deletion strains, locus YPR119W, strain clb2, active compounds read low 1.01 | S. cerevisiae deletion strains, locus YPR141C, strain kar3, active compounds read low 0.997 | S. cerevisiae deletion strains, locus YPR163C, strain tif3, active compounds read low 1 | S. cerevisiae deletion strains, locus YPR167C, strain met16, active compounds read low 1 | S. cerevisiae deletion strains, strain wtn01, active compounds read low 0.98 | S. cerevisiae strains, strain wild type, active compounds read low 1.01
